Source: PubChem BioAssay AID493205 (National Center for Advancing Translational Sciences (NCATS), 2011)
Some of the results follow. Results filed as inconclusive are left out. Values without a mark were called inactive. Calls of active or inactive are those of the source. Calls follow the shape of the dose curve; as a rule, active = well fitted inhibition curve with a large enough effect; inconclusive = small, poorly fitted or top-dose-only effect, or effect the other way; inactive = no such curve, though single readings can be large or run the other way.

What follows are molecules tested against Muscleblind-like protein 1 (Homo sapiens) (UniProt Q9NR56) (assay: qHTS Assay for Inhibitors of MBNL1-poly(CUG) RNA binding: Initial hit validation in AlphaScreen assay for MBNL1-(CUG)12 binding). Conditions: AlphaScreen MBNL1-His / biotin-(CUG)12 binding; series mostly up to 57.7 µM; activity, negative = inhibition: at the top concentration.
Chain of Muscleblind-like protein 1 (Homo sapiens) (Q9NR56 whole entry, looked up): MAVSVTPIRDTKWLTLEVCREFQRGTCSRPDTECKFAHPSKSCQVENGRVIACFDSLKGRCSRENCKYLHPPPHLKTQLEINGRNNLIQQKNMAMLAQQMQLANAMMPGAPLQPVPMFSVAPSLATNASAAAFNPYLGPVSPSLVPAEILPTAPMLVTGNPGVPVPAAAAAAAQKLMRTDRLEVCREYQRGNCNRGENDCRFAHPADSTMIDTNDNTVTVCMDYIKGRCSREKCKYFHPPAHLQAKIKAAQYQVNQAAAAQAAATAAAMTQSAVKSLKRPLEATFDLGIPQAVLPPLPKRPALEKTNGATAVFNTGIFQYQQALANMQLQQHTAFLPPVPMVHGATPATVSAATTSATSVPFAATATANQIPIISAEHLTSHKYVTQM
Source text: NIH Chemical Genomics Center [NCGC] NIH Molecular Libraries Probe Production Centers Network [MLPCN] MLPCN Grant: R03 MH087421-01 Assay Submitter (PI): Charles Thornton NCGC Assay Overview: Expanded CTG repeats in the 3' untranslated region of the DM protein kinase (DMPK) gene causes type I myotonic dystrophy (DM1). DM1 is a multi-systemic disease with a prevalence of 1/7000. Clinical features include myotonia, progressive muscle weakness and wasting, cardiac arrhythmia, insulin resistance, hypersomnolence, cataracts, and other symptoms. The pathogenic effect of expanded CTG repeats stems from deleterious effects of the mutant transcript. CUGexp mRNA accumulates in nuclear foci and sequesters proteins of the muscleblind family, of which MBNL1 is the most common family member in skeletal muscles. The binding interaction between MBNL1 and CUGexp tracts leads to deregulation of alternative splicing and is therefore a key molecular step in the pathogenesis of DM1. […]
NCGC Assay Protocol Summary: This is a proximity-based binding assay with MBNL1-His and Biotin-(CUG)12 RNA. […] The AC50 values were determined from concentration-response data modeled with the standard Hill equation Assay buffer: 20mM HEPES, 110mM KCl, 10mM NaCl, 2mM MgCl2, 2mM CaCl2, 5mM DTT, 0.1% BSA, 0.05% Tween 20 1536-well assay protocol for the MBNL1-(CUG)12 binding assay: (1) Add 2 ul/well 20nM MBNL1-His, 20nM Biotin-(CUG)12 (2) Add 23 nL compounds in DMSO solution. […] (3) Add 1 ul of Nickel-coated AlphaScreen acceptor beads (6.25 ng/ul final concentration) (4) Incubate 30 min at room temperature (5) Add 1 ul of Streptavidin-conjugated AlphaScreen donor beads (6.25 ng/ul final concentration) (6) Incubate 60 min at room temperature (7) Detect the assay plate in a EnVision plate reader (PerkinElmer) with AlphaScreen protocol Keywords: mytonic dystrophy type I, DM1, muscleblind like 1, MBNL1, CUG expansion, protein-RNA binding inhibitor, high throughput screening, MLSMR, MLSCN, NIH Roadmap, qHTS and NCGC
In the case of `COc1cccc(NC(=O)Cn2cnc3sc(C)c(S(=O)(=O)N4CCN(C)CC4)c3c2=O)c1`, the “activity, negative = inhibition” value is reported as -4.19%.
For `CCOC(=O)c1c(C)[nH]c2c1-c1ccccc1C(=O)C2=O`, the Potency was 4.11 µM (active).
`COc1ccc(Cc2n[nH]c(=S)n2NC(=O)Nc2ccc(C)cc2)cc1` was tested, and the “activity, negative = inhibition” value was -7.23%.
